NR1D1 modulator – Rev-erb alpha (human) modulation; 370,000 compounds, 0.79% hits; Rev-erbα–FITC-DNA binding, fluorescence polarization, 90 min; AID 1259318; activity, % at 10 µM; P20393;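 active = activity above about 14%, limit read from the data; passing the limit was not always enough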;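 also: 0% = DMSO wells with 35 nM protein and 100% = DMSO wells with 750 nM protein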
hcDAF12 agonist – H. contortus DAF-12 activation, primary screen | HEK293 hcDAF-12 lit1-tk-luc reporter, luminescence; 0% DMSO, 100% Δ7-dafachronic acid | activation, % at 6.8 µM | 370,000 compounds, 1.4% hits | AID 652067;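 active = activation above the mean of all tested compounds plus 3 SD, cut at about 5.5% in these data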;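 also: 100% = response to 3 µM Δ7-dafachronic acid high control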
DAX1 inh-1 – inhibits human nuclear receptor DAX1; P51843; HEK293 Gal4-DAX1 luciferase reporter, luminescence; inhibition, % at 6.75 µM; 340,000 compounds, 0.99% hits;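 active = inhibition above the mean over all tested compounds plus 3 SD, cut at about 4.2% in these data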;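 also: 0% = DAX1-transfected cells with DMSO and 100% = empty-vector control cells with DMSO; inhibition shows as a rise in luminescence from relieved DAX1 repression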
Target sequence (P51843 207-470 limits assumed): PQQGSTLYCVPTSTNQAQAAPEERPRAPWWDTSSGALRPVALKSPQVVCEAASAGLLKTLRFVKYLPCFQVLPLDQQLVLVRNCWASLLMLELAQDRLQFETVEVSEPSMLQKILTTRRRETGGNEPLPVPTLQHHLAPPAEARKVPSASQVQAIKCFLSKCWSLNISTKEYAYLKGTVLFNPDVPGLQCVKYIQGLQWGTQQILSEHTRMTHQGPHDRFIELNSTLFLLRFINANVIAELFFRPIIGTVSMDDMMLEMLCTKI
DAX1 inh-2 – DAX1 (NR0B1) inhibition, primary screen; inhibition, % at 6.8 µM; AID 652010; HEK293T StAR-luciferase reporter, SF-1/DAX-1 repression relief; 370,000 compounds, 1.1% hits;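 active = inhibition above the mean over all tested compounds plus 3 SD, cut at about 3.6% in these data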;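 also: 0% = DAX-1 cells with DMSO and 100% = cells lacking DAX-1 with DMSO; higher inhibition means more luminescence from relief of DAX-1 repression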
ssDAF12 agonist – activators of S. stercoralis DAF-12 nuclear receptor; activation, % at 6.8 µM; HEK293 ssDAF-12/GRIP1 lit1-tk-luc reporter, luminescence; % of 3 µM dafachronic acid response; 370,000 compounds, 1% hits;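 active = activation above the mean over all tested compounds plus 3 SD, cut at about 0.9% in these data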;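 also: 0% = DMSO-only wells and 100% = 3 µM delta7-dafachronic acid wells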
hgDAF-12 ag – activates the H. glycines DAF-12 receptor ligand-binding domain | activation, % at 6.8 µM | 370,000 compounds, 1.8% hits | HEK293 GAL4-hgDAF12 UAS-luciferase reporter, agonist luminescence; normalized to butyrate control;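 active = activation above a cutoff set at the mean of all screened compounds plus 3 SD, cut at about 10% in these data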;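 also: 0% = DMSO wells and 100% = sodium butyrate wells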
NR1D1 mod conf – Rev-erb alpha (human) modulation, hit confirmation. shares compounds with NR1D1 modulator. Rev-erb alpha FITC-DNA binding, fluorescence polarization, 90 min. activation, % at 25 µM. 3,000 compounds, 61% hits;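 active = activation at or above a set limit, or at least 3 SD above the negative control mean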;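 also: 0% = 35 nM protein with DMSO and 100% = 750 nM protein high control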
RORg DNA counter – RORgamma DNA-binding activity, dose-response counter-screen. shares compounds with NR1D1 modulator. purified RORgamma protein-FITC-DNA binding, fluorescence polarization. IC50, µM. 910 compounds, 8% hits. AID 1259320;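 active = Compounds whose fitted half-maximal concentration for disrupting protein-DNA binding is below 10 micromolar; the record names Rev-erb in its text, so the target is in doubt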
Starred values were filed as active, the others as inactive; i = inactive; / = not tested or not shown; ! = repeats disagree. Most compounds without a hit are left out; they make up all but 4.8% or so of the library.

SMILES	NR1D1 modulator	hcDAF12 agonist	DAX1 inh-1	DAX1 inh-2	ssDAF12 agonist	hgDAF-12 ag	NR1D1 mod conf	others
Cn1c(=O)c(Nc2ccc(Cl)cc2)c2c3c(cccc31)C(=O)c1ccccc1-2	24.2*	1.0	/	-0.2	-0.1	4.0	12.4
CN(CCO)c1cccc2c1S(=O)(=O)N(Cc1cn(Cc3ccccc3C(F)(F)F)nn1)Cc1ccccc1O2	-5.4	-2.6	/	-0.6	-0.9	-2.1	/
COc1ccc2[nH]c3c(=O)n(Cc4ccc(C(=O)N5CCCCCC5)cc4)c(=S)[nH]c3c2c1	40.8*	-1.3	2.1	-0.8	-1.7	-3.8	28.7*
C=CCN1[C@@H](C)[C@H](c2ccccc2)Oc2cccc(N3CCCC3)c2S1(=O)=O	2.2	0.3	/	0.1	-1.4	0.6	/
COc1ccc(C(=O)OCCN2CCN(C3CN(Cc4cn(Cc5cccc(F)c5)nn4)S(=O)(=O)C3)CC2)cc1OC (stereo not drawn)	-1.7	-3.4	/	-2.0	-1.9	0.7	/
CC(=O)c1c(N2CCOCC2)nc2ccc(Cl)cc2c1-c1ccccc1	30.5*	-0.4	-1.5	0.9	-1.5	-0.7	28.3*
COc1cc(OC)c(N(C)S(=O)(=O)c2cccc(C(=O)OCc3c(C)noc3C)c2)cc1Cl	23.2*	-1.9	-0.7	-0.2	-1.5	-2.7	37.1*	RORg DNA counter=i
CCNC(=O)OC[C@H]1O[C@H](C#Cc2ccc(C(C)(C)C)cc2)C=C[C@H]1OC(C)=O	5.8	-1.1	/	0.5	-1.2	-1.6	/
COC(=O)[C@]12C[C@H](CC(=O)NCCC(C)C)C(=O)N(Cc3ccco3)C1=C[C@H](C1CCCC1)O[C@@H]2C	-1.1	-2.2	/	-0.3	-0.8	0.1	/
COc1ccc(-n2c(COc3ccccc3)nnc2SCc2nc3ccccc3[nH]2)cc1	-1.1	0.4	/	0.6	-1.4	-0.8	/
CCn1cc(C(=O)NCCc2ccc(Cl)cc2)c(=O)c2cc(S(=O)(=O)N(C)C)ccc21	43.9*	-1.3	-1.4	-0.3	-1.0	2.0	26.8*
CCOc1ccc(-n2c(SCC(=O)Nc3ccc(S(=O)(=O)Nc4cc(C)nc(C)n4)cc3)nnc2-c2ccco2)cc1	-4.0	-0.8	/	0.5	-0.8	-0.9	/
Cc1ccc(Sc2cnc3ccccc3n2)cc1	39.5*	3.3	1.5	0.4	-0.6	6.5	32.9*	RORg DNA counter=>40
CCCCOc1cccc(C2C(C(=O)c3ccc(C)o3)=C(O)C(=O)N2c2nnc(C)s2)c1 (stereo not drawn)	18.1*	0.7	0.5	1.8	-1.0	0.8	17.6*
Nc1nc2c(ncn2[C@@H]2O[C@H](C(=O)N[C@@H](Cc3ccccc3)C(=O)NCC3CCCCC3)[C@@H](O)[C@H]2O)c(=O)[nH]1	-1.8	-0.3	/	-1.2	-0.8	-1.3	/
COC(=O)c1sc2nc(-c3ccccc3)c3c(c2c1N)CCCC3	68.6*	-0.7	-1.4	-0.2	-1.0	-1.0	39.1*	RORg DNA counter=>40
Cc1c(NC(=O)NC(=O)c2ccc(F)cc2)c(=O)n(-c2ccccc2)n1C	-1.4	-2.6	0.1	0.0	-0.7	0.9	/
Cc1ccc(C(=O)N2N=C(c3ccccc3O)CC2c2ccccc2)cc1 (stereo not drawn)	37.9*	1.8	0.7	0.1	-1.2	-2.8	25.0*
O=C(O)c1ccc(N/C(=N\S(=O)(=O)c2ccc(Cl)cc2)c2ccccc2)cc1	0.8	1.1	-0.1	0.2	-1.0	-4.3	/
Cc1ccc(NC(=O)[C@@H]2CC(=O)O[C@@H]2c2ccccc2)c(C)c1	-0.3	0.7	/	-0.5	-1.7	-1.3	/
COC(=O)[C@]12C[C@H](CC(=O)NCCCCc3ccccc3)C(=O)N(Cc3ccc(Cl)cc3Cl)C1=C[C@H](C(C)(C)C)O[C@@H]2C	3.8	-2.3	/	-1.0	-0.6	3.9	/
Cc1cc(C)c(NC(=O)COc2ccccc2C(=O)Nc2ccc3c(c2)oc2ccccc23)c(C)c1	32.4*	-0.1	0.1	0.1	-0.7	-1.5	37.0*	RORg DNA counter=>40
O=c1[nH]c(-c2ccc3c(c2)OCO3)nc2c1sc(=S)n2-c1ccccc1	76.0*	1.8	2.1	-0.3	1.0*	-1.8	17.9
CCSc1nc(N)c(C#N)c(-c2ccccc2Cl)c1C#N	24.9*	-2.3	-0.4	-0.8	-1.0	-2.3	22.3*
COc1ccc(NC(=O)N(C)C[C@H]2OCc3cnnn3CCCC(=O)N([C@H](C)CO)C[C@@H]2C)c(OC)c1	-1.6	-0.7	/	-0.9	0.0	-1.6	/
SMILES	NR1D1 modulator	hcDAF12 agonist	DAX1 inh-1	DAX1 inh-2	ssDAF12 agonist	hgDAF-12 ag	NR1D1 mod conf	others
Cc1c(N2C(=O)/C(=C\c3ccc(N(C)C)cc3)N(C)C2=S)c(=O)n(-c2ccccc2)n1C	25.4*	-1.0	-1.2	-0.8	-1.3	-1.0	20.4*
[O-][n+]1ccccc1/C=C/c1ccccc1	-6.3	1.0	1.6	-0.3	-0.5	0.0	/
Cc1csc2ncc(C(=O)Nc3ccc4c(c3)OCCO4)c(=O)n12	27.8*	0.8	1.9	1.0	0.1	-0.1	13.8*
Cc1ccc(NC(=O)Cc2ccc(F)cc2)c(S(=O)(=O)N2CCOCC2)c1	-0.6	0.7	/	-0.6	-1.5	-3.1	/
CC(=O)c1ccc(N2CCN(S(=O)(=O)c3ccc4c(c3)NC(=O)CO4)CC2)cc1	38.1*	-0.8	0.7	0.0	-1.0	0.5	22.0*
CCc1ccc(-c2nc(NC(=O)c3ccc(OCC(=O)Nc4ccc(F)cc4)c(OC)c3)sc2C)cc1	112.8*	1.8	-1.0	-0.1	-0.9	-1.7	66.2*	RORg DNA counter=>40
O=C(COC(=O)c1ccccc1C(=O)c1ccc(Cl)cc1)NC(c1ccccc1)c1ccccc1	35.3*	-1.3	-0.2	-0.1	-0.3	-2.8	9.2
CSCc1c(C(=O)Nc2ccc3c(c2)OCO3)oc2ccccc12	-0.9	2.6	-0.5	0.4	-0.5	1.0	/
CCOC(=O)[C@@]12CCCC=C1N(CCc1ccc(Cl)cc1)C(=O)[C@H]2CC(=O)NCC12CC3CC(CC(C3)C1)C2	4.0	-0.9	/	-0.6	-1.2	3.4	/
O=S1(=O)c2ccc(N3CCN(Cc4ccccc4F)CC3)cc2Oc2ccccc2CN1Cc1cn(Cc2ccc(C(F)(F)F)cc2)nn1	1.5	0.1	/	-0.1	-0.9	0.8	/
Cc1ccc(OCc2nnc(SCC(=O)c3ccc4ccccc4c3)n2-c2ccc(Cl)cc2)cc1	1.1	1.3	/	0.1	-0.6	3.1	/
OC1=C(O)c2nc3cc(F)ccc3nc21	0.1	4.8	/	-0.1	-1.1	4.0	/
Cc1nc2c(ccc3nc(NC(=O)c4ccc5c(c4)OCCO5)sc32)s1	55.9*	1.8	2.2	3.5	-0.3	6.9	27.4*
Cc1c(N=C2N=C(NC(=O)c3ccc(F)cc3)c3ccccc32)c(=O)n(-c2ccccc2)n1C	92.1*	-2.5	0.3	-0.1	-0.4	6.1	50.8*
Cc1ccc(Cl)cc1N1CCN(Cc2nc3c(c(=O)[nH]c(=O)n3C)n2CCc2ccccc2)CC1	2.4	-0.9	-0.5	-0.1	-0.4	0.2	/
Oc1ccccc1-c1nnc(-c2ccc(C(F)(F)F)cc2)o1	39.1*	-1.0	0.6	-0.1	-0.3	5.9	22.8*

Compound activity: PubChem, several laboratories
